Screens: PubChem BioAssay, several laboratories
The list is not random: actives were taken first. Their share in the collection is about 32%.
CYP2C9 act = activators of human CYP2C9. P11712. recombinant CYP2C9, luciferin-H conversion, luminescence; stronger effect = higher value; factor 1 = untreated enzyme, 0 = blocked. activation factor at 5 µM. 96,000 tested, 1.4% active. AID 1024;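 active = activation factor of 2 or more for CYP2C9 at a 5 µM dose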;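 also: 0 = sulfaphenazole-blocked wells and 1 = vehicle-only wells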
Target sequence (P11712 whole entry, looked up): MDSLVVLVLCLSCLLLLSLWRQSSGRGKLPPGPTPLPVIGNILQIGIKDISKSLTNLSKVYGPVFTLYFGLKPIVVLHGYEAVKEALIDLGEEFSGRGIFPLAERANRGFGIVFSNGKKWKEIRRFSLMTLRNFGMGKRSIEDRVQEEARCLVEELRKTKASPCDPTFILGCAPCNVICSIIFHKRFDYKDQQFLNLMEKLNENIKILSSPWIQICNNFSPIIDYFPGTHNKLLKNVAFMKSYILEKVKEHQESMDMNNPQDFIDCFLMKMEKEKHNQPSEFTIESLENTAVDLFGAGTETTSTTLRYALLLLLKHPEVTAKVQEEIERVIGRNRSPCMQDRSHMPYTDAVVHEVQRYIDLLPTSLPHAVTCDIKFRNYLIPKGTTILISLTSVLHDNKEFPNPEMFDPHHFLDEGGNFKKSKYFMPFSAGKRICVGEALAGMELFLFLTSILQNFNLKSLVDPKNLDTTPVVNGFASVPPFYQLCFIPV
PostGolgi yeast = growth inhibition of a yeast mutant, post-Golgi transport screen; inhibition, % at 10 µM; 98,000 tested, 0.9% active; post-Golgi transport phenotypic cell assay;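 also: yeast cells grown in 1536-well plates; yeast grown about 18 h at 30C before absorbance read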
CYP2C9 inh = blocks human cytochrome P450 2C9; CYP2C9 Supersomes, luciferin-H conversion, luminescence; inhibition, % at 5 µM; 96,000 tested, 20% active;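 active = blocking of liver enzyme CYP2C9 beyond about 50% at 5 µM, limit read from the data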
PostGolgi ctrl = yeast control strain growth, post-Golgi counter-screen; efflux-deficient yeast background strain, growth absorbance A615, 16 h; inhibition, % at 10 µM; 98,000 tested, 5% active
CYP2C19 act = increases human CYP2C19 enzyme activity; P33261; recombinant CYP2C19, luciferin-H EGE luminescence; stronger effect = higher value; 0 = fully inhibited enzyme, 1 = untreated enzyme; activation factor at 5 µM; 96,000 tested, under 10 active;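 active = activation factor of at least 2 at 5 µM in the primary screen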;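 also: 0 = wells with 2.5 mM tranylcypromine and 1 = vehicle-only wells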
CYP2C19 inhib = inhibitors of human CYP2C19. CYP2C19 Supersomes, luciferin-H EGE luminescence, 30 min. inhibition, % at 5 µM. 96,000 tested, 21% active;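 active = CYP2C19 inhibition above a set limit at 5 µM in the primary screen, cut at about 50% in these data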;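 also: plate controls were negative control wells for no effect and 2.5 mM tranylcypromine positive control for full effect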
* marks the source's active call; other numbers are inactive results; . = no result given. Rule as the data show it, unless noted: active = inhibition above about 30%; inactive = the rest.

SMILES | CYP2C9 act | PostGolgi yeast | CYP2C9 inh | PostGolgi ctrl | CYP2C19 act | CYP2C19 inhib
Cc1ccccc1N/C=C/C(=C(C#N)C#N)N(C)C | 0.7 | -4 | 34 | 13 | 0.6 | 42
CC12CN3CC(C)(CN(C1)C3c1ccc3c(c1)OCO3)C2=O (stereo not given) | 1.1 | 13 | -13 | 23 | 0.5 | 53*
CCCc1nnc(NC(=O)CCC(=O)Nc2ccc(F)cc2)s1 | 0.7 | 4 | 28 | 8 | 0.9 | 14
N#Cc1c2c(c(NCCN3CCOCC3)n3c1nc1ccccc13)CCCC2 | 0.1 | 9 | 86* | 0 | 0.5 | 53*
CCCCN(C(=O)NC(=O)C1=C(N2CCOCC2)/C(=C/c2ccccc2)CC1)S(C)(=O)=O | 0.2 | 18 | 78* | 1 | 0.2 | 79*
Cc1ccc(SCc2cn3c(C)csc3n2)cc1 | 2.9* | 0 | -187 | 13 | 0.1 | 90*
Cc1cc(C)n2nc(SCC3COc4ccccc4O3)nc2n1 (stereo not given) | 0.8 | -1 | 16 | 2 | 0.7 | 30
C=CCN(c1ccc(C(=O)N2CCN(c3ccc(F)cc3)CC2)cc1)S(C)(=O)=O | 0.4 | 1 | 55* | 12 | 0.6 | 44
Cc1ccc(N(C(=O)c2sc(C)nc2C)C(C(=O)NCc2ccco2)c2ccccc2)cc1 (stereo not given) | 0.9 | 3 | 10 | 5 | 0.8 | 16
COc1ccc(S(=O)(=O)Nc2ccccc2C(=O)NCc2ccco2)cc1 | 1.1 | 0 | -7 | 31* | 0.4 | 62*
Cc1ccc(-n2cnc3cc(NCc4cccs4)ccc32)cc1 | 0.1 | -11 | 93* | 15 | 0.1 | 90*
COc1ccccc1N1CCN(S(=O)(=O)c2ccc(Cl)s2)CC1 | 0 | -7 | 96* | 0 | 0 | 97*
Cn1cccc1Cc1nnc(SCC(=O)Nc2ccc(F)cc2F)n1-c1ccc(F)cc1 | 0.4 | 4 | 58* | 14 | 0.5 | 52*
Fc1ccccc1OCCCN1CCOCC1 | 1.3 | 10 | -29 | -4 | 0.9 | 6
COc1ccc(CCN2C(=O)C(Oc3ccccc3C)C2c2ccc3c(c2)OCO3)cc1OC (stereo not given) | 0.4 | 0 | 60* | 16 | 0.3 | 66*
COC(=O)c1cnn(C(=O)c2cc(OC)ccc2Br)c1N | 2* | -6 | -102 | 10 | 0.8 | 19
O=c1[nH]c2ccccc2nc1Cc1ccccc1 | 0.9 | -1 | 6 | 8 | 0.4 | 56*
Nc1nonc1C(=O)NCCNCc1cc(Br)ccc1OCc1ccccc1F | 0.6 | 3 | 43 | 7 | 0.4 | 57*
CC(=O)c1cnc2cc(-c3ccc(Cl)cc3)nn2c1C | 0.8 | 8 | 18 | 10 | 0.9 | 14
CC(=O)Nc1nc2n(n1)C(c1ccccc1)C=C(c1ccccc1)N2 (stereo not given) | 1 | -1 | 0 | 0 | 0.9 | 8
Cc1cc(N2CCOCC2)nc(SCC(=O)c2ccccc2)n1 | 0.6 | 8 | 45 | 8 | 0.4 | 56*
CCC(Sc1nc2n[nH]c(C)c2c(=N)n1-c1ccc(C)c(Cl)c1)C(=O)N1CCOCC1 (stereo not given) | 0.5 | -1 | 46 | -5 | 1 | -1
Cc1cccc(CS(=O)(=O)Cc2ccc(C(=O)NCCCN3CCCC3)o2)c1 | 0.8 | 33* | 25 | -9 | 0.9 | 11
O=C(Nc1ccc(Cl)cc1)N1CC=CCC1 | 0.9 | 5 | 7 | -3 | 0.8 | 23
CCN(C(=O)CN1CCN(c2ccccc2OC)CC1)c1c(N)n(Cc2ccccc2)c(=O)[nH]c1=O | 1.2 | 1 | -23 | 4 | 1.3 | -27
SMILES | CYP2C9 act | PostGolgi yeast | CYP2C9 inh | PostGolgi ctrl | CYP2C19 act | CYP2C19 inhib
CS(=O)(=O)N1CCN(c2ccc([N+](=O)[O-])c(NCc3ccccc3)c2)CC1 | 1.1 | -2 | -10 | 19 | 1.2 | -16
COc1ccc(-c2nc(CC(=O)O)cs2)cc1 | 1 | 10 | -4 | 23 | 1.1 | -15
CCCCNC(=O)c1sc2nc(C)cc(COC)c2c1-n1cccc1 | 0.6 | 4 | 44 | 16 | 0.6 | 36
CN(C)c1ccnc(NCc2ccccc2)c1C#N | 0.6 | . | 39 | . | 0.3 | 67*
CC(C)c1cc(NCC2CCCO2)n2c(nc3ccccc32)c1C#N (stereo not given) | 0.3 | -6 | 73* | 4 | 1 | 0
C=CCn1cc(/C=N\NC(=O)c2cc3c(ccc4ccccc43)o2)c2ccccc21 | 0.4 | 0 | 62* | 35* | 0.8 | 17
CC1=CCC(C(=O)N/N=C/c2cccs2)C(c2ccc(F)cc2)C1 (stereo not given) | 0.6 | 3 | 44 | 45* | 0.6 | 39
